Where “and” joins values, the source holds several entries; their conditions need not be identical. Identical values can stand only once. The source holds several records for some structures; these can differ, active in one and inactive in another. Calls of active or inactive are those of the source. The calls were made as follows: active = hit-call score of the fitted dose curve at least 0.9, where 1 is the maximum; inactive = score below 0.9.
Legend:
[1] = ATG_EGR_CIS: Attagene CIS-FACTORIAL HepG2 Assay for human Early Growth Response 1 (EGR1) (AID 2282938); details: HepG2 Attagene CIS-FACTORIAL EGR reporter mRNA; actives raise or lower the signal
Summary of the method: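 HepG2, transient MRTU transfection (cis promoters), 24 h compound. RNA → RT (oligo-dT) → PCR → 6-FAM labelling → HpaI cut → CE fluorescence. Bidirectional fit, DMSO baseline.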

[2] = ATG_M_19_CIS: Attagene CIS-FACTORIAL HepG2 Assay for M19 Transcription Factor (Internal Marker) (AID 2282939); details: HepG2 Attagene CIS-FACTORIAL M19 internal marker reporter; actives raise or lower the signal
Summary of the method: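 Chemical-treated HepG2 (24 h) with MRTU constructs; reporter transcripts detected by fluorescent RT-PCR fragment analysis on capillary electrophoresis. Internal background marker, DMSO as baseline.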

[3] = ATG_ERE_CIS: Attagene CIS-FACTORIAL HepG2 Assay for Estrogen Response Element (ERE) (AID 2282940); details: HepG2 ERE cis-reporter, Attagene RNA transcript; actives raise or lower the signal
Summary of the method: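 Human liver cells (HepG2) bearing transiently transfected, promoter-regulated reporter units were exposed 24 h. Reporter mRNA induction was detected by capillary electrophoresis of labelled RT-PCR products and fitted bidirectionally to DMSO.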

[4] = ATG_Ets_CIS: Attagene CIS-FACTORIAL HepG2 Assay for human Erythroblast Transformation Specific (ETS) (AID 2282941); details: HepG2 ETS cis-reporter transcription, actives raise or lower the signal
Summary of the method: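 Human HepG2 hepatoma cells were transiently transfected with promoter-driven reporter constructs and treated for 24 hours. Reporter transcripts were quantified by RT-PCR with fluorescent primer extension; bidirectional curve fitting used DMSO as reference.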

[5] = target: Hepatocyte nuclear factor 3-beta (Homo sapiens) (UniProt Q9Y261); experiment: ATG_FoxA2_CIS: Attagene CIS-FACTORIAL HepG2 Assay for human Forkhead box A2 (FOXA2) (AID 2282942); details: HepG2 cis-reporter transcription factor activity, 24 h; actives raise or lower the signal
Summary of the method: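 Cells: HepG2, transient multiplex reporter transfection. Exposure 24 h. Detection: reporter-specific RT-PCR, fluorescent labelling, restriction digest, capillary electrophoresis. Analysis: bidirectional curve fit, DMSO as negative control.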

[6] = ATG_FoxO_CIS: Attagene CIS-FACTORIAL HepG2 Assay for human Forkhead box O (FoxO) (AID 2282943); details: HepG2 Attagene cis-reporter, FoxO element, mRNA; actives raise or lower the signal
Summary of the method: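 HepG2 cells transiently transfected with cis-element-driven reporter units report endogenous FoxO activity. After 24 h chemical exposure, reporter mRNA quantified by RT-PCR, fluorescent labeling, HpaI digestion and capillary electrophoresis; bidirectional fit versus DMSO.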

[7] = ATG_GATA_CIS: Attagene CIS-FACTORIAL HepG2 Assay for human GATA Binding Protein (AID 2282944); details: HepG2 GATA cis-element reporter, Attagene multiplex mRNA; actives raise or lower the signal
Summary of the method: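 Transfected cis-reporter HepG2 cells were treated with chemicals for 24 hours. Total RNA was then converted to cDNA, amplified with reporter-specific primers and analysed by fluorescent capillary electrophoresis, using DMSO-treated wells as baseline.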

[8] = ATG_GLI_CIS: Attagene CIS-FACTORIAL HepG2 Assay for human Zinc Finger Protein GLI1 (AID 2282945); details: HepG2, Attagene cis-factorial reporter mRNA, GLI element; actives raise or lower the signal
Summary of the method: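 Transiently transfected HepG2 cells report endogenous transcription factor activity via cis-element-driven reporter units. After 24 h compound exposure, reporter mRNA was measured by RT-PCR with capillary electrophoresis; bidirectional fitting against DMSO baseline.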

[9] = ATG_GRE_CIS: Attagene CIS-FACTORIAL HepG2 Assay for human Glucocorticoid Response Elements (GRE) (AID 2282947); details: HepG2 GRE cis-reporter, Attagene multiplex mRNA; actives raise or lower the signal
Summary of the method: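 Endogenous transcription factor activity is read through cis-element reporter constructs transiently transfected into HepG2 cells. After 24 h treatment, labelled RT-PCR products are resolved by capillary electrophoresis; DMSO sets baseline for bidirectional curve fitting.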

[10] = target: Bile acid receptor (Homo sapiens) (UniProt Q96RI1); experiment: ATG_IR1_CIS: Attagene CIS-FACTORIAL HepG2 Assay for human Nuclear Receptor Subfamily 1 Group H Member 4 (NR1H4), IR1 submotif (AID 2282946); details: IR1 reporter transcription, actives raise or lower the signal
Summary of the method: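 HepG2 cells transiently transfected with multiple cis-promoter-driven reporter units to measure endogenous transcription factor activity; 24 h exposure. Reporter mRNA read by RT-PCR, FAM labelling, HpaI digestion and capillary electrophoresis. Bidirectional fit versus DMSO.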

Bile acid receptor (Homo sapiens), sequence (Q96RI1 whole entry, looked up): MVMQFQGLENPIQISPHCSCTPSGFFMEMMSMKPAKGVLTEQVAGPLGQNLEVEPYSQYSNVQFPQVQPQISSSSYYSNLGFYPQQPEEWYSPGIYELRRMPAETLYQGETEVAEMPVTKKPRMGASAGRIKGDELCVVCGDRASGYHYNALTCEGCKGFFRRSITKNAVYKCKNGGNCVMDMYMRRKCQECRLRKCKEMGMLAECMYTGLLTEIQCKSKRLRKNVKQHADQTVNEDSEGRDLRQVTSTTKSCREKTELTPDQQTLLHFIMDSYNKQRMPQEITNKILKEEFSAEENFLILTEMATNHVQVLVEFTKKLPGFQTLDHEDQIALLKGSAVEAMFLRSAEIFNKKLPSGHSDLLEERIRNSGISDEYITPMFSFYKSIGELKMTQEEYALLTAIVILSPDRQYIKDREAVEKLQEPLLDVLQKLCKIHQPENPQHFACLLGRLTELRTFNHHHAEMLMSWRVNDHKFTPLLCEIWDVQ
Hepatocyte nuclear factor 3-beta (Homo sapiens), sequence (Q9Y261 whole entry, looked up): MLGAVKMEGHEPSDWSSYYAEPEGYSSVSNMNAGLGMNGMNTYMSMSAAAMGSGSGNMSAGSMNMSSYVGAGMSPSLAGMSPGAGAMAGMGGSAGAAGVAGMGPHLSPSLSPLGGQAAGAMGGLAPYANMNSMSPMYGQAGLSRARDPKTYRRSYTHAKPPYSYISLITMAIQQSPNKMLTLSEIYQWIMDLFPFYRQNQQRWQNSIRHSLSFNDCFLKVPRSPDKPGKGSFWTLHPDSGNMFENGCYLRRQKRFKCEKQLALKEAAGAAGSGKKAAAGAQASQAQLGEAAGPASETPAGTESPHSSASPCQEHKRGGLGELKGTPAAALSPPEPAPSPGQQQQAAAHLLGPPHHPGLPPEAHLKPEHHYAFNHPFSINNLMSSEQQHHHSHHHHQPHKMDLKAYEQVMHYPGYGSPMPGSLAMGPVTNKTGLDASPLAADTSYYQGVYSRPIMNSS

## N#CCc1ccc(Cl)cc1
[1]
  outcome: inactive
[2]
  outcome: inactive
[3]
  outcome: inactive
[4]
  outcome: inactive
[5]
  outcome: inactive
[6]
  outcome: inactive
[7]
  outcome: inactive
[8]
  outcome: inactive
[9]
  outcome: inactive

## COc1cc2c(cc1OC)[C@@]13CCN4CC5=CCO[C@H]6CC(=O)N2[C@H]1[C@H]6[C@H]5C[C@H]43
[1]
  outcome: inactive
[2]
  outcome: inactive
[3]
  outcome: inactive
[4]
  outcome: inactive
[5]
  outcome: inactive
[6]
  outcome: inactive
[7]
  outcome: inactive
[8]
  outcome: inactive

## Cc1ccc(N)cc1Cl
[1]
  outcome: inactive
[2]
  outcome: inactive
[3]
  outcome: inactive
[4]
  outcome: inactive
[5]
  outcome: inactive
[6]
  outcome: inactive
[7]
  outcome: inactive
[8]
  outcome: inactive

## Clc1nc(Cl)nc(Cl)n1
[1]
  outcome: inactive
[2]
  outcome: inactive
[3]
  outcome: inactive
[4]
  outcome: inactive
[5]
  outcome: inactive
[6]
  outcome: inactive
[7]
  outcome: inactive
[8]
  outcome: inactive
[9]
  outcome: inactive

## CCOP(=S)(OCC)SCCS(=O)(=O)CC
[1]
  outcome: inactive
[2]
  outcome: inactive
[3]
  outcome: inactive
[4]
  outcome: inactive
[5]
  outcome: inactive
[6]
  outcome: inactive
[7]
  outcome: inactive
[8]
  outcome: inactive
[9]
  outcome: inactive

## COc1cccc(C=O)c1
[1]
  outcome: inactive
[2]
  outcome: inactive
[3]
  outcome: inactive
[4]
  outcome: inactive
[5]
  outcome: inactive
[6]
  outcome: inactive
[7]
  outcome: inactive
[8]
  outcome: inactive
[9]
  outcome: inactive

## CCOP(=S)(OCC)Oc1ccc(S(C)=O)cc1 (configuration not stated)
[1]
  outcome: inactive
[2]
  outcome: inactive
[3]
  outcome: inactive
[4]
  outcome: inactive
[5]
  outcome: inactive
[6]
  outcome: inactive
[7]
  outcome: inactive
[8]
  outcome: inactive

## CC(=O)OC(c1ccccc1)C(Cl)(Cl)Cl (configuration not stated)
[1]
  outcome: inactive
[2]
  outcome: inactive
[3]
  AC50: 73.8 µM (active)
[4]
  outcome: inactive
[5]
  outcome: inactive
[6]
  outcome: inactive
[7]
  outcome: inactive
[8]
  outcome: inactive
[9]
  outcome: inactive

## CC(C)OC(=O)Nc1ccccc1
[1]
  outcome: inactive
[2]
  outcome: inactive
[3]
  outcome: inactive
[4]
  outcome: inactive
[5]
  outcome: inactive
[6]
  outcome: inactive
[7]
  outcome: inactive
[8]
  outcome: inactive

## COS(=O)(=O)c1ccc(C)cc1
[1]
  outcome: inactive
[2]
  outcome: inactive
[3]
  outcome: inactive
[4]
  outcome: inactive
[5]
  outcome: inactive
[6]
  outcome: inactive
[7]
  outcome: inactive
[8]
  outcome: inactive
[9]
  outcome: inactive

## CCOC(=O)/C=C(C)/C=C/C[C@@H](C)CCCC(C)C
[1]
  AC50: 158 µM (active)
[2]
  AC50: 157 µM (active)
[3]
  outcome: inactive
[4]
  outcome: inactive
[5]
  outcome: inactive
[6]
  outcome: inactive
[7]
  AC50: 158 µM (active)
[8]
  AC50: 149 µM (active)
[10]
  AC50: 41 µM (active)
[9]
  AC50: 74.7 µM (active)

## Oc1cccc2cccnc12
[1]
  AC50: 70.1 µM (active)
  outcome: inactive
[2]
  outcome: inactive
[4]
  outcome: inactive
[6]
  outcome: inactive
[7]
  outcome: inactive
[8]
  outcome: inactive
[10]
  outcome: inactive

## CCC1(c2ccc(N)cc2)CCC(=O)NC1=O (configuration not stated)
[1]
  outcome: inactive
[2]
  outcome: inactive
[3]
  outcome: inactive
[4]
  outcome: inactive
[5]
  outcome: inactive
[6]
  outcome: inactive
[7]
  outcome: inactive
[8]
  outcome: inactive
[10]
  outcome: inactive
[9]
  outcome: inactive

## NNC(=S)NN
[1]
  outcome: inactive
[2]
  outcome: inactive
[3]
  outcome: inactive
[4]
  outcome: inactive
[5]
  outcome: inactive
[6]
  outcome: inactive
[7]
  outcome: inactive
[8]
  outcome: inactive

## ClC1(Cl)C2(Cl)C3(Cl)C4(Cl)C(Cl)(Cl)C5(Cl)C3(Cl)C1(Cl)C5(Cl)C24Cl (configuration not stated)
[1]
  outcome: inactive
[2]
  outcome: inactive
[3]
  outcome: inactive
[4]
  outcome: inactive
[5]
  outcome: inactive
[6]
  outcome: inactive
[7]
  outcome: inactive
[8]
  outcome: inactive
[10]
  outcome: inactive
[9]
  outcome: inactive

## COc1ccc(C=O)cc1OC
[1]
  outcome: inactive
[2]
  outcome: inactive
[3]
  AC50: 15.2 µM (active)
[4]
  outcome: inactive
[5]
  outcome: inactive
[6]
  outcome: inactive
[7]
  outcome: inactive
[8]
  outcome: inactive

## CCSC(C)CC1CC(=O)C(C(CC)=NOC/C=C/Cl)=C(O)C1 (configuration not stated)
[1]
  outcome: inactive
[2]
  outcome: inactive
[3]
  outcome: inactive
[4]
  outcome: inactive
[5]
  outcome: inactive
[6]
  outcome: inactive
[7]
  outcome: inactive
[8]
  outcome: inactive
[10]
  outcome: inactive
[9]
  outcome: inactive

## O=CC=O
[1]
  outcome: inactive
[2]
  outcome: inactive
[3]
  outcome: inactive
[4]
  outcome: inactive
[5]
  outcome: inactive
[6]
  outcome: inactive
[7]
  outcome: inactive
[8]
  outcome: inactive
[9]
  outcome: inactive

## O=P(O)(O)CN(CP(=O)(O)O)CP(=O)(O)O
[1]
  outcome: inactive
[2]
  outcome: inactive
[3]
  outcome: inactive
[4]
  outcome: inactive
[5]
  outcome: inactive
[6]
  outcome: inactive
[7]
  outcome: inactive
[8]
  outcome: inactive
[9]
  outcome: inactive

## CCOP(=S)(OCC)SCSP(=S)(OCC)OCC
[1]
  outcome: inactive
[2]
  outcome: inactive
[3]
  AC50: 6.47 µM (active)
[4]
  outcome: inactive
[5]
  outcome: inactive
[6]
  outcome: inactive
[7]
  outcome: inactive
[8]
  outcome: inactive
[9]
  outcome: inactive

## Nc1ccc(Cl)cc1C(=O)c1ccccc1
[1]
  AC50: 26.3 µM (active)
[2]
  outcome: inactive
[3]
  outcome: inactive
[4]
  outcome: inactive
[5]
  outcome: inactive
[6]
  outcome: inactive
[7]
  outcome: inactive
[8]
  outcome: inactive
[10]
  outcome: inactive
[9]
  outcome: inactive

## COP(=S)(OC)Oc1ccc(Sc2ccc(OP(=S)(OC)OC)cc2)cc1
[1]
  AC50: 29.8 µM (active)
[2]
  outcome: inactive
[3]
  outcome: inactive
[4]
  outcome: inactive
[5]
  outcome: inactive
[6]
  outcome: inactive
[7]
  outcome: inactive

## O=C1C2(Cl)C3(Cl)C4(Cl)C(Cl)(Cl)C5(Cl)C3(Cl)C1(Cl)C5(Cl)C24Cl (configuration not stated)
[1]
  AC50: 8.48 µM (active)
  outcome: inactive
[2]
  outcome: inactive
[4]
  AC50: 20.3 µM (active)
  outcome: inactive
[6]
  outcome: inactive
[7]
  AC50: 14.9 µM (active)
  outcome: inactive
[9]
  AC50: 5.27 µM (active)
  outcome: inactive

## COC(=O)Cc1ccccc1
[1]
  outcome: inactive
[2]
  outcome: inactive
[3]
  outcome: inactive
[4]
  outcome: inactive
[5]
  outcome: inactive
[6]
  outcome: inactive
[7]
  outcome: inactive
[8]
  outcome: inactive
[9]
  outcome: inactive

## O=C(O)C(F)(F)C(F)(F)C(F)(F)C(F)(F)C(F)(F)C(F)(F)C(F)(F)C(F)(F)C(F)(F)C(F)(F)F
[1]
  AC50: 24.7 µM (active) and 14.8 µM (active)
[2]
  AC50: 138 µM (active)
  outcome: inactive
[4]
  outcome: inactive
[5]
  outcome: inactive
[6]
  outcome: inactive
[7]
  AC50: 148 µM (active)
  outcome: inactive
[10]
  outcome: inactive

Reference: PubChem BioAssay (EPA / NIEHS)
